Shn3 3UTR inh: reduction of Shn3 3'UTR firefly luciferase signal, primary screen, Schnurri-3 inhibitor project, cell-based, Clone20 osteoblasts, set 2. 0.52% of 360,000 active. Clone20 osteoblast Shn3 3'UTR firefly luciferase, 24 h. inhibition, % at 12.5 µM. AID 588674, 2011;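 active means mean inhibition of at least 75% with every replicate also reaching 75%; inconclusive means mean inhibition at least 75% but some replicate below; inactive means mean inhibition below 75%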;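 further: 0% = median of neutral control wells and 100% = pilot-screen positive control compound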
697 NFkB inh: inhibitors of PMA/ionomycin-induced NF-kB reporter, 697 cells, primary screen, B-cell NF-kB inhibitor project, cell-based, luminescence, uHTS; 697 B-cell NF-kB luciferase reporter, 16 h; inhibition, % at 4 µM; 0.33% of 330,000 active; AID 435022, 2010; in the data active means inhibition above about 35%
Calb FLC: C. albicans growth inhibition with fluconazole, primary screen, CaCi-2 strain, Alamar Blue fluorescence. C. albicans CaCi-2 (fluconazole-resistant clinical isolate) + fluconazole, 48 h. growth inhibition, % (no concentration beside the values). 0.57% of 300,000 active. AID 1979, 2009;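 active means growth inhibition above about 58% in most replicates, limit read from the data, passing the limit was not always enough; inconclusive means exactly half the replicates above a set limit; inactive means most replicates below a set limit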;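 further: all wells also contain fluconazole at 8 µg/ml as a sub-toxic cotreatment; 0% = median of DMSO wells and 100% = median of geldanamycin control wells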
Beta apoptosis: inhibitors of cytokine-induced beta cell apoptosis, primary screen, luminescence | INS-1E cytokine-induced death, ATP luminescence, 48 h; percent of positive-control rescue, neutral wells zero | protection from apoptosis, % (no concentration beside the values) | AID 435005, 2010 | 0.8% of 300,000 active;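 active means Every replicate reaches about 75%, or at least half do and their mean reaches it too, limit read from the data; inconclusive means At least half of replicates reach the limit but their mean does not; inactive means Under half of replicates reach the limit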;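 further: 0% = cytokine-treated negative control wells and 100% = positive control rescue; higher means more ATP so stronger rescue from cytokine killing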
Jurkat NFkB inh: inhibitors of induced NF-kB luciferase reporter, primary screen, TCR NF-kB activation inhibitor project, cell-based, luminescence, uHTS. Jurkat, PMA/ionomycin-induced NF-kB luciferase reporter. inhibition, % at 4 µM. 0.53% of 330,000 active. AID 435003, 2010; in the data active means inhibition above about 50%
Numbers without * were called inactive; ? = inconclusive; . = no result given. Only some compounds are listed: those with a hit (about 2% of all), similar ones and a draw of the others.

SMILES | Shn3 3UTR inh | 697 NFkB inh | Calb FLC | Beta apoptosis | Jurkat NFkB inh
O=C(COc1ccc2ccccc2c1)N1CCN(Cc2c[nH]c3ccccc23)CC1 | 30.0 | -35.2 | -1.0 | 101.8* | -0.5
COC1CC2C=C(C)C=CC=CC(=O)NC(c3ccccc3)CC=CCCC(O)CC(=O)C2=C1O (centres undefined) | 97.9* | . | . | . | .
Clc1ccc(C(c2ccc(Cl)cc2)n2cc[n+](CC(OCc3ccc(Cl)cc3Cl)c3ccc(Cl)cc3Cl)c2)cc1 (centres undefined) | 87.2* | 19.0 | . | 121.5* | 16.7
CC(Cc1ccccc1)[n+]1cc(/N=C(\[O-])N(C)C)on1 (centres undefined) | -6.1 | -35.8 | 0.4 | -2.4 | -9.5
CCOc1cc2c(cc1OCC)-n1cccc1C(c1ccc(F)cc1)NC2 (centres undefined) | 11.9 | -3.0 | 2.3 | -3.7 | -0.2
COc1cccc(OP(=O)(Nc2ccccc2)Oc2cccc(OC)c2)c1 | 22.8 | 8.8 | -24.5 | -0.1 | -4.0
CC1=CC2OC3CC4OC(=O)C=CC=CC(C(C)O)OCC(O)C5(C)OC5C(=O)OCC2(CC1O)C4(C)C31CO1 (centres undefined) | 97.6* | . | . | . | .
Fc1ccc(NC(=S)N2Cc3ccccc3-n3nncc3C2)cc1 | 47.1 | . | . | . | .
COC(=O)C1=C(c2ccc(-c3ccccc3)c(F)c2)C[C@@H]2CC[C@H]1N2C(=O)N1CCCCC1 | 73.4 | 31.6 | . | 14.5 | 23.5
CN(C)CC(C(=O)Cc1ccccc1)c1ccccc1 (centres undefined) | 94.9* | . | . | . | .
C(=NC1CCCCC1)c1c[nH]c2ccccc12 | 7.4 | . | . | . | .
O=C(N/N=C/c1c(O)n(CCC2=CCCCC2)c(=S)[nH]c1=O)c1ccccc1 | 5.9 | 19.1 | 97.6* | -1.1 | 5.5
O=C1C2CCN(CC2)C1Cc1ccc(OCCOc2ccccc2)cc1 (centres undefined) | -11.4 | -6.0 | 108.5* | -3.3 | -16.0
Cc1cccc(N2C(=O)NC(=O)/C(=C\C=C\c3ccco3)C2=O)c1 | 97.6* | 0.0 | 2.6 | 29.8 | 10.9
c1ccc2c(CN3CCCCC3)c[nH]c2c1 | -7.7 | 14.9 | 5.6 | -8.8 | 6.8
COc1cccc2c1O[C@H]1C(=O)CC[C@H]3CN(C)CCC231 (some centres undefined) | 89.4* | 3.5 | 18.3 | 0.6 | 16.2
CCCCn1c(=O)c(C(=O)Nc2ncccc2C)c(O)c2ccccc21 | 0.9 | -20.7 | -4.5 | -9.2 | 0.3
Nc1ccccc1N=Cc1c(O)n(CCC2=CCCCC2)c(=O)[nH]c1=O | -28.8 | -6.0 | 17.1 | 96.7* | 0.3
NC(Cc1ccc(Cl)cc1)c1csc(Nc2ncccn2)n1 (centres undefined) | 40.4 | . | . | . | .
O=[N+]([O-])c1ccc(C2[C@H]3C(c4ccccc4)=NC4(CCCC4)N23)cc1 (some centres undefined) | -11.4 | 0.0 | 99.4* | 1.7 | 6.0
CCOc1cc2c(cc1OCC)-n1cccc1C(c1ccc(C(C)C)cc1)NC2 (centres undefined) | 90.3* | -2.2 | -1.7 | 28.2 | 2.3
Cc1ccc(N2C(=O)NC(=O)/C(=C\C=C\c3ccco3)C2=O)cc1C | ? | . | -5.4 | 97.0* | .
CC1CCOC(=O)C=CC=CC(=O)OC2CC3OC4C5OC5(C)C(O)CC4(COC(=O)C1O)C2(C)C31CO1 (centres undefined) | 96.9* | . | . | . | .
Cc1ccc(N2C(=O)NC(=O)/C(=C\C=C\c3ccco3)C2=O)cc1 | 71.3 | 1.4 | -5.8 | 40.4 | -2.3
C[C@H]1CCC[C@H](O)CCCCCc2cc(O)cc(O)c2C(=O)O1 | -11.6 | 8.6 | . | 2.0 | 7.0
SMILES | Shn3 3UTR inh | 697 NFkB inh | Calb FLC | Beta apoptosis | Jurkat NFkB inh
COC(=O)C1=C(C(=O)OC)SC2(S1)C(C(=O)OC)=C(C(=O)OC)Sc1c2ssc1=O | 97.6* | . | . | . | .
O=C(N/N=C/c1c(O)n(CCC2=CCCCC2)c(=O)[nH]c1=O)c1ccccc1 | -14.0 | -0.7 | 25.7 | 8.3 | 3.2
CC(=O)O[C@H]1C[C@@H]2OC3C=C(C)CCC3(C)[C@@]1(C)[C@@]21CO1 (some centres undefined) | 97.6* | . | . | . | .
CNc1cc(Cl)c2nonc2c1[N+](=O)[O-] | 89.6* | . | 100.2* | . | .
Clc1ccc(C2NCCc3[nH]cnc32)cc1 (centres undefined) | 13.5 | -3.9 | -2.7 | 0.7 | 12.4
CN(C)c1ccc(/C=C/[N+](=O)[O-])cc1 | -14.9 | 2.8 | 2.7 | -4.9 | -32.0
CC(=O)OC1CC2OC3C=C(C)CCC3(C)C1(C)C21CO1 (centres undefined) | 98.1* | . | . | . | .
O=C(NC1CN2CCC1CC2)c1cc(Cl)c([N+](=O)[O-])c2nc[nH]c12 (centres undefined) | -5.7 | 6.5 | -3.2 | -5.7 | 3.0
CC=CC(C)=CC(C)C(=O)CC(O)CC1CC(=O)NC(=O)C1 (centres undefined) | 21.9 | . | . | . | .
CC1CCC[C@H](O)CCCCCc2cc(O)cc(O)c2C(=O)O1 (some centres undefined) | 0.2 | -5.0 | . | -6.4 | 7.1
CC1=CC2OC3CC4OC(=O)C=CC=CC(=O)OCCC(C)C(O)C(=O)OCC2(CC1)C4(C)C31CO1 (centres undefined) | 97.8* | . | . | . | .
O=C(COc1ccc(Br)cc1)N1CCN(Cc2c[nH]c3ccccc23)CC1 | 9.8 | -24.0 | 7.4 | 106.4* | 20.5
COc1cccc(C2(C#N)CCN(C)CC2)c1 | 7.3 | 20.9 | -9.9 | -3.5 | 4.1
COc1ccc2c3c1O[C@H]1C(=O)CC[C@H]4[C@@H](C2)N(C)CC[C@]314 | 13.4 | 29.7 | . | . | -7.4
CN1CCN(c2ccc([N+](=O)[O-])c3no[n+]([O-])c23)CC1 | 96.6* | . | 7.7 | 106.7* | .
O=C1N(c2cccc(Cl)c2)C(c2cccnc2)N2CCCN12 (centres undefined) | 1.1 | 11.6 | -5.2 | 0.2 | 1.2
CC(O)C1C=CC=CC(=O)OC2CC3OC4C5OC5(C)C(O)CC4(COC(=O)C(O)C(C)CCO1)C2(C)C31CO1 (centres undefined) | 96.5* | . | . | . | .
CCN(CCCl)c1cc(CN(C)C)cc(NC(=O)c2ccc(C(=O)Nc3cc(CN(C)C)cc(N(CC)CCCl)c3)cc2)c1 | 96.2* | . | . | . | .
CCCCCCn1c(=O)c(C(=O)Nc2ncccc2C)c(O)c2ccccc21 | 43.9 | -28.3 | 2.9 | 82.3* | -14.6
C[C@H]1[C@@H](OS(=O)(=O)O)C[C@@H]2C[C@H]([C@@H](O)c3cc(=O)[nH]c(=O)[nH]3)NC3=NC[C@H]1N32 | 97.9* | . | . | . | .
CC1OC(NCCc2ccccc2)C(O)C(O)C1O (centres undefined) | 14.6 | 23.1 | -14.0 | -4.2 | 3.8
C=CCn1c(O)c(C(C)=NCCC(c2ccccc2)c2ccccc2)c(=O)[nH]c1=O | -2.0 | -4.7 | -0.6 | 2.1 | -14.0
CC1CC(C)(O)CC(C(O)CC2CC(=O)NC(=O)C2)C1=O (centres undefined) | 93.9* | . | . | . | .
